# According to PubChem BioAssay (NCI):
# This is part of a sample that, as a whole, favours compounds with a hit. Of some 83,000 tested, about 20% had one in any assay.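 Single-dose data. Exposure time 48 hours. Values below 10 considered active.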 A number with no mark means an inactive call. Active and inactive are the calls of the source.
# Key:
# Test in all cases: NCI-60 one-dose screen, 48 h (100 = growth as untreated, 0 = no growth, -100 = all killed)
# Conditions in all cases: 10 µM unless noted
# SK-MEL-2 melanoma = test system: SK-MEL-2 melanoma
# EKVX NSCLC = test system: EKVX NSCLC
# SN12C renal = test system: SN12C renal
# TK-10 renal = test system: TK-10 renal
# ACHN renal = test system: ACHN renal
# CAKI-1 renal = test system: CAKI-1 renal
# A498 renal = test system: A498 renal
# CCRF-CEM leukemia = test system: CCRF-CEM leukemia
# MOLT-4 leukemia = test system: MOLT-4 leukemia
# SR leukemia = test system: SR leukemia
# OVCAR-8 ovarian = test system: OVCAR-8 ovarian
# OVCAR-5 ovarian = test system: OVCAR-5 ovarian
# OVCAR-4 ovarian = test system: OVCAR-4 ovarian
# SK-OV-3 ovarian = test system: SK-OV-3 ovarian
# IGROV1 ovarian = test system: IGROV1 ovarian
# OVCAR-3 ovarian = test system: OVCAR-3 ovarian
# HS 578T breast = test system: HS 578T breast
# NCI/ADR-RES ovarian = test system: NCI/ADR-RES ovarian
# RPMI-8226 leukemia = test system: RPMI-8226 leukemia
# UO-31 renal = test system: UO-31 renal
SMILES,growth (SK-MEL-2 melanoma),growth (EKVX NSCLC),growth (SN12C renal),growth (TK-10 renal),growth (ACHN renal),growth (CAKI-1 renal),growth (A498 renal),growth (CCRF-CEM leukemia),growth (MOLT-4 leukemia),growth (SR leukemia),growth (OVCAR-8 ovarian),growth (OVCAR-5 ovarian),growth (OVCAR-4 ovarian),growth (SK-OV-3 ovarian),growth (IGROV1 ovarian),growth (OVCAR-3 ovarian),growth (HS 578T breast),growth (NCI/ADR-RES ovarian),growth (RPMI-8226 leukemia),growth (UO-31 renal)
Cc1ccc(/C=N\NC(=O)c2[nH]c3ccc(F)cc3c2-c2ccccc2)cc1,23.2%,38%,41.5%,72.5%,38.5%,1.21% (active),19%,18.4%,28.2%,19.7%,16.6%,62.5%,46.8%,20.4%,91.4%,-32.3% (active),16.7%,,,
CCOc1cccc(NC2=C(Br)C(=O)C(C)=C(C)C2=O)c1,95.5%,92.4%,85%,155%,85.8%,96%,109%,3.35% (active),2.57% (active),74.7%,91.5%,95.7%,56.7%,88%,58.6%,87.6%,91.2%,96.5%,,
COc1cc(C(=O)c2cnc(-c3c[nH]c4cccc(C)c34)[nH]2)cc(OC)c1OC,35%,29.7%,28.1%,,26.4%,6.61% (active),-12% (active),6.39% (active),8.85% (active),4.87% (active),,,34.5%,41.1%,22.1%,-49% (active),21.2%,3.24% (active),10%,
CC1=NN(c2ccc(S(=O)(=O)O)cc2)C(=O)C1N=Nc1ccc(-c2ccc(N=Nc3ccc(OS(=O)(=O)c4ccc(C)cc4)cc3)c(S(=O)(=O)O)c2)cc1 (stereo not drawn),78.8%,107%,93.6%,97.2%,102%,100%,95.2%,67.8%,84.3%,,102%,76.6%,93.8%,95.4%,-7.99% (active),111%,80%,97.9%,74.5%,
CCCCCCCCCCCCCCCCCCOc1ccc(CC(=O)OCC[N+]2(C)CCCCC2)cc1,104%,97.9%,89.1%,99.1%,97.5%,100%,100%,89.8%,98.6%,102%,96.9%,100%,86.8%,104%,92.6%,101%,108%,104%,,
NC1CCN(c2nc(Nc3cccc(C(F)(F)F)c3)c3c(=O)[nH]ccc3n2)CC1,-77.6% (active),4.44% (active),-75.8% (active),-26.9% (active),-70% (active),-13.8% (active),93.9%,-18.4% (active),-37.9% (active),,-44.7% (active),14.9%,-49.7% (active),-76.1% (active),-46.2% (active),-72.2% (active),-24.5% (active),,-45.4% (active),
CCCCNC(=O)Oc1ccc(/C(=C(\C)c2ccc(Cl)cc2)c2ccc(OCCN(CC)CC)cc2)cc1,117%,,75.4%,88.6%,93.7%,81.4%,71%,64.4%,58.4%,3.33% (active),,73.4%,69.6%,75.3%,81.6%,69.1%,74.4%,81.4%,63.9%,47.8%
CN(C)CCCNc1nc2ccccc2c2c(=O)c3cc(F)ccc3sc12,87.3%,66.3%,61.2%,59.7%,21.5%,8.81% (active),26.6%,10% (active),-11.2% (active),-37.9% (active),45.3%,73.7%,36.6%,78.1%,40.5%,26%,46.7%,43%,,
CN1CCN(c2ccc(-c3cc4c(Nc5ccc(F)c(Cl)c5)ncnn4c3)cn2)CC1,109%,100%,90.5%,76.7%,82.6%,96.3%,86.7%,42.9%,93.6%,,77.1%,97.8%,88.4%,110%,89.5%,98.6%,76.9%,83.6%,3.77% (active),
